This is part of a sample that, as a whole, favours compounds with a hit. Of some 79,000 tested, about 15% had one in any assay. A number with no mark means an inactive call. Calls of active or inactive are those of the source. Cut-off read from the data, not from the text of the source: active = growth inhibition above about 70%; inactive = the rest.

The first test can be described thus: NCI Yeast Anticancer Drug Screen. Data for the rad18 strain (AID 177). The following applies: S. cerevisiae rad18 mutant growth inhibition; at 33.0 µM; active compounds read high. In a few lines: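 Screen uses a yeast strain with a defined lesion in DNA damage repair; compound effect is read as loss of growth compared to untreated vehicle cultures.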
For the compound `O=[N+]([O-])C(=C(Sc1ccccc1)Sc1ccccc1)C(Cl)=C(Cl)Cl`, the growth inhibition is 76% (active).
The same measure, in the same setting: the result for `CCCCCCCCCC/C=C\C(=O)O` reads 19%; that for `COc1ccc(N=C2C(=O)Nc3ccc(Br)cc32)cc1`, -30%.
In the case of `COc1ccccc1C(=O)OCC1CCCN2CCCCC12` (configuration not stated), the growth inhibition is 95% (active).
As for `CC(C)(Br)C(=O)/C=C/c1ccc(Cl)c(Cl)c1`, the growth inhibition was 7%.
On the same count and under the same terms, for `Nc1ccccc1CC(O)C(=O)O` (configuration not stated) the value was 60%; for `CC(=O)N/N=C/C(C)(C)C(C)(C)/C=N/NC(C)=O`, 81% (active); for `CN(C)c1nc2sc3c(c2c(=O)o1)CCCC3`, 18%.
`CC(C)OC(=O)Oc1ccccc1OC(=O)OC(C)C`: the growth inhibition was -3%.
As for `Cc1ccc(N)c(S)c1`, the growth inhibition is 42%.
On the same count and under the same terms, for `O=C(O)c1ccccc1NC(=S)c1ccccc1` the value was 16%.
Still for that read-out and setting: for `COC(=O)c1ccc(NCC2=CC(=O)C=CC2=O)cc1O` the value was 97% (active); for `NC(N)=N/N=C\c1c2ccccc2cc2ccccc12`, -30%.
For `COC(=O)CSSCc1ccc([N+](=O)[O-])cc1`, the growth inhibition was 83% (active).
The same measure, in the same setting: the result for `CCS(=O)(=O)c1ccc(/C=C/C=N/NC(=S)NCC(C)C)cc1` reads 5%; that for `N#CC(C(=O)Nc1ccccc1)C1=C(Cl)C(=O)c2ccccc2C1=O` (configuration not stated), 98% (active); that for `C[C@H](CCC(=O)NN)[C@H]1CC[C@H]2[C@@H]3CC[C@@H]4C[C@H](O)CC[C@]4(C)[C@H]3CC[C@]12C`, 0%.
On the same count and under the same terms, for `CC[n+]1ccc2c(C)c3[nH]c4ccc(O)cc4c3c(C)c2c1` the value was -6%.

The test is the same for the next values; noted with them: S. cerevisiae rad18 mutant growth inhibition; at 100.0 µM; active compounds read high.
For `CCCc1cc(C(=O)OCC)cc(CCC)c1O`, the growth inhibition is 98% (active).
Same read-out and setting: for `CC(C)[N+]([O-])(CCCNc1c2ccccc2nc2cccc([N+](=O)[O-])c12)C(C)C` the value was 97% (active); for `COc1cc2c3c(cccc3c1)C(=O)N(CCN(C)C)C2=O`, -27%; for `NC(=O)NN=C(CS)CS`, 95% (active).
On the same count and under the same terms, the result for `Cc1ccc(NC(=O)/C(Cl)=C(\Cl)C(=O)O)cc1C` reads 99% (active); that for `CCN(CC)CC[n+]1ccc2c(C)c3[nH]c4ccc(O)cc4c3c(C)c2c1`, 58%; that for `CC(CC(C)(C)[N+](C)(C)C)[N+](C)(C)C` (configuration not stated), 20%.
Same read-out and setting: the result for `COc1ccc(OC)c2cc3ccccc3cc12` reads 50%; that for `Nc1ncncc1C(C1=C(O)COC1=O)C1=C(O)COC1=O`, -4%; that for `CSC1=NNC(SC)=NN1`, 98% (active).
`Cc1c(Cl)ccc2c1S(=O)(=O)c1cccc(Cl)c1-2`: the growth inhibition is 7%.
On the same count and under the same terms, for `[O-][n+]1c2ccc(O)cc2nc2ccc(Cl)cc21` the value was 82% (active); for `COc1ccc2ccc3ccccc3c2c1C=O`, 83% (active); for `Nc1ccc2c(c1)C(=O)c1cccc(N)c1C2=O`, 93% (active).
Consider `O=C(c1ccc(Cl)cc1Cl)C(Cl)Cl`, for which the growth inhibition is 98% (active).
On the same count and under the same terms, for `COc1cc(C(=O)/C=C/c2ccccc2O)ccc1O` the value was 98% (active); for `O=Cc1cccc2ccc3ccccc3c12`, 98% (active); for `O=C(Nc1ccc(Cl)cc1)OCC#CCCl`, 52%.
The same measure, in the same setting: the result for `Cn1ccnc1Oc1ccc(Cl)cc1` reads 97% (active); that for `c1ccc2c(c1)C(=NCCCN1CCCCCC1)c1cccn1-2`, 98% (active).
The same measure, in the same setting: for `C/C(=N\O)C1CC2C=C(C#N)C1N(Cc1ccccc1)C2` (configuration not stated) the value was 86% (active).
Consider `O=[N+]([O-])C(=C(Sc1ccccc1)Sc1ccccc1)C(Cl)=C(Cl)Cl`, for which the growth inhibition is 74% (active).
`CCCCCCCCCC/C=C\C(=O)O`: the growth inhibition is 97% (active).
For `COc1ccc(N=C2C(=O)Nc3ccc(Br)cc32)cc1`, the growth inhibition is -28%.
On the same count and under the same terms, the result for `COc1ccccc1C(=O)OCC1CCCN2CCCCC12` (configuration not stated) reads 97% (active); that for `CC(C)(Br)C(=O)/C=C/c1ccc(Cl)c(Cl)c1`, 50%.
The same measure, in the same setting: the result for `Nc1ccccc1CC(O)C(=O)O` (configuration not stated) reads 90% (active); that for `CC(=O)N/N=C/C(C)(C)C(C)(C)/C=N/NC(C)=O`, 93% (active); that for `CN(C)c1nc2sc3c(c2c(=O)o1)CCCC3`, 48%.
Still for that read-out and setting: for `CC(C)OC(=O)Oc1ccccc1OC(=O)OC(C)C` the value was 0%; for `Cc1ccc(N)c(S)c1`, 90% (active).
On to `O=C(O)c1ccccc1NC(=S)c1ccccc1`, for which the growth inhibition is 69%.
On the same count and under the same terms, for `COC(=O)c1ccc(NCC2=CC(=O)C=CC2=O)cc1O` the value was 95% (active); for `NC(N)=N/N=C\c1c2ccccc2cc2ccccc12`, 95% (active).
Still for that read-out and setting: the result for `COC(=O)CSSCc1ccc([N+](=O)[O-])cc1` reads 97% (active); that for `CCS(=O)(=O)c1ccc(/C=C/C=N/NC(=S)NCC(C)C)cc1`, 9%; that for `N#CC(C(=O)Nc1ccccc1)C1=C(Cl)C(=O)c2ccccc2C1=O` (configuration not stated), 97% (active).
The same measure, in the same setting: for `C[C@H](CCC(=O)NN)[C@H]1CC[C@H]2[C@@H]3CC[C@@H]4C[C@H](O)CC[C@]4(C)[C@H]3CC[C@]12C` the value was 3%; for `CC[n+]1ccc2c(C)c3[nH]c4ccc(O)cc4c3c(C)c2c1`, 6%.

The values above are taken from PubChem BioAssay (NCI).
